Experimental data reported in PubChem BioAssay AID1159580 (chemical genetic matrix, 2015).
In all, about 5,500 compounds went through this assay and about 2,000 (36%) were called active. Inconclusive results (about 18%) are left out. No stated cut-off is given here; in the data, active means normalized growth mostly below about 0.91 (no sharp cut-off); inconclusive means no clear call, values can overlap the other calls; inactive means mostly above about 0.92. This is one part of the list.

Experiment: chemical genetic growth profiling, strain panel (AID 1159580);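 further: tested at 20 µM; growth read once vehicle control cultures reached saturation at 30 °C; 1 = growth at the plate median or of vehicle wells; lower values mean less growth of the strain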
Conditions: growth OD

Measured: normalized growth

CN(C)C(=S)SSC(=S)N(C)C
active: S. cerevisiae deletion strains, locus YJR075W, strain HOC1, active compounds read low 0.0622 | S. cerevisiae deletion strains, locus YKL009W, strain mrt4, active compounds read low 0.657 | S. cerevisiae deletion strains, locus YKL068W, active compounds read low 0.055 | S. cerevisiae deletion strains, locus YKL085W, strain MDH1 (second series), active compounds read low 0.0509 | S. cerevisiae deletion strains, locus YKL085W, strain MDH1, active compounds read low 0.0509 | S. cerevisiae deletion strains, locus YKL160W, strain elf1, active compounds read low 0.0619 | S. cerevisiae deletion strains, locus YKL190W, strain CNB1, active compounds read low 0.0467 | S. cerevisiae deletion strains, locus YKR001C, strain vps1, active compounds read low 0.061 | S. cerevisiae deletion strains, locus YKR026C, strain gcn3, active compounds read low 0.0601 | S. cerevisiae deletion strains, locus YKR091W, strain srl3, active compounds read low 0.058 | S. cerevisiae deletion strains, locus YLL001W, strain dnm1, active compounds read low 0.0595 | S. cerevisiae deletion strains, locus YLL026W, active compounds read low 0.0612 | S. cerevisiae deletion strains, locus YLL041C, strain sdh2, active compounds read low 0.0559 | S. cerevisiae deletion strains, locus YLR027C, strain aat2, active compounds read low 0.0546 | S. cerevisiae deletion strains, locus YLR039C, strain RIC1, active compounds read low 0.0839 | S. cerevisiae deletion strains, locus YLR058C, strain SHM2, active compounds read low 0.048 | S. cerevisiae deletion strains, locus YLR102C, strain apc9, active compounds read low 0.0608 | S. cerevisiae deletion strains, locus YLR113W, strain HOG1, active compounds read low 0.126 | S. cerevisiae deletion strains, locus YLR221C, strain rsa3, active compounds read low 0.0608 | S. cerevisiae deletion strains, locus YLR258W, strain gsy2, active compounds read low 0.0595 | S. cerevisiae deletion strains, locus YLR262C, strain YPT6 (second series), active compounds read low 0.0761 | S. cerevisiae deletion strains, locus YLR262C, strain YPT6, active compounds read low 0.0956 | S. cerevisiae deletion strains, locus YLR268W, strain sec22, active compounds read low 0.0648 | S. cerevisiae deletion strains, locus YLR320W, strain mms22, active compounds read low 0.0851 | S. cerevisiae deletion strains, locus YLR330W, strain CHS5, active compounds read low 0.0523 | S. cerevisiae deletion strains, locus YLR342W, strain FKS1 (second series), active compounds read low 0.0636 | S. cerevisiae deletion strains, locus YLR342W, strain FKS1, active compounds read low 0.0632 | S. cerevisiae deletion strains, locus YLR357W, strain rsc2, active compounds read low 0.117 | S. cerevisiae deletion strains, locus YLR370C, strain arc18, active compounds read low 0.0609 | S. cerevisiae deletion strains, locus YLR371W, strain rom2, active compounds read low 0.0607 | S. cerevisiae deletion strains, locus YLR384C, strain iki3, active compounds read low 0.0593 | S. cerevisiae deletion strains, locus YLR418C, strain cdc73, active compounds read low 0.0915 | S. cerevisiae deletion strains, locus YML016C, strain PPZ1, active compounds read low 0.0487 | S. cerevisiae deletion strains, locus YML032C, strain rad52, active compounds read low 0.0671 | S. cerevisiae deletion strains, locus YML120C, strain ndi1, active compounds read low 0.0572 | S. cerevisiae deletion strains, locus YML124C, strain tub3, active compounds read low 0.0583 | S. cerevisiae deletion strains, locus YMR058W, strain fet3, active compounds read low 0.0575 | S. cerevisiae deletion strains, locus YMR078C, strain ctf18, active compounds read low 0.0701 | S. cerevisiae deletion strains, locus YMR125W, strain sto1, active compounds read low 0.0716 | S. cerevisiae deletion strains, locus YMR129W, active compounds read low 0.0557 | S. cerevisiae deletion strains, locus YMR205C, strain PFK2, active compounds read low 0.0852 | S. cerevisiae deletion strains, locus YMR223W, strain ubp8, active compounds read low 0.062 | S. cerevisiae deletion strains, locus YMR231W, strain pep5, active compounds read low 0.0656 | S. cerevisiae deletion strains, locus YMR263W, strain SAP30, active compounds read low 0.0571 | S. cerevisiae deletion strains, locus YMR307W, strain GAS1, active compounds read low 0.108 | S. cerevisiae deletion strains, locus YNL067W, strain RPL9B, active compounds read low 0.0475 | S. cerevisiae deletion strains, locus YNL071W, strain lat1, active compounds read low 0.0591 | S. cerevisiae deletion strains, locus YNL128W, strain TEP1, active compounds read low 0.0618 | S. cerevisiae deletion strains, locus YNL153C, strain GIM3, active compounds read low 0.0449 | S. cerevisiae deletion strains, locus YNL183C, strain NPR1, active compounds read low -0.000652 | S. cerevisiae deletion strains, locus YNL209W, strain ssb2, active compounds read low 0.0584 | S. cerevisiae deletion strains, locus YNL233W, strain BNI4, active compounds read low 0.0527 | S. cerevisiae deletion strains, locus YNL248C, strain rpa49, active compounds read low 0.0732 | S. cerevisiae deletion strains, locus YNL250W, strain rad50, active compounds read low 0.0632 | S. cerevisiae deletion strains, locus YNL271C, strain bni1, active compounds read low 0.0624 | S. cerevisiae deletion strains, locus YNL298W, strain CLA4, active compounds read low 0.0589 | S. cerevisiae deletion strains, locus YNL307C, strain MCK1, active compounds read low 0.0687 | S. cerevisiae deletion strains, locus YNL322C, strain KRE1 (second series), active compounds read low 0.0642 | S. cerevisiae deletion strains, locus YNL322C, strain KRE1, active compounds read low 0.0479 | S. cerevisiae deletion strains, locus YNR049C, strain mso1, active compounds read low 0.0549 | S. cerevisiae deletion strains, locus YNR052C, strain pop2, active compounds read low 0.0601 | S. cerevisiae deletion strains, locus YOL006C, strain TOP1, active compounds read low 0.0896 | S. cerevisiae deletion strains, locus YOL012C, strain htz1 0.179 | S. cerevisiae deletion strains, locus YOL147C, strain pex11, active compounds read low 0.0594 | S. cerevisiae deletion strains, locus YOR001W, strain rrp6, active compounds read low 0.0656 | S. cerevisiae deletion strains, locus YOR061W, strain CKA2, active compounds read low 0.0451 | S. cerevisiae deletion strains, locus YOR069W, strain VPS5, active compounds read low 0.0465 | S. cerevisiae deletion strains, locus YOR070C, strain gyp1, active compounds read low 0.0589 | S. cerevisiae deletion strains, locus YOR080W, strain dia2, active compounds read low 0.067 | S. cerevisiae deletion strains, locus YOR083W, strain WHI5, active compounds read low 0.0647 | S. cerevisiae deletion strains, locus YOR106W, strain vam3, active compounds read low 0.061 | S. cerevisiae deletion strains, locus YOR136W, strain idh2, active compounds read low 0.0736 | S. cerevisiae deletion strains, locus YOR144C, strain elg1, active compounds read low 0.0615 | S. cerevisiae deletion strains, locus YOR184W, strain ser1, active compounds read low 0.0681 | S. cerevisiae deletion strains, locus YOR231W, strain MKK1, active compounds read low 0.103 | S. cerevisiae deletion strains, locus YOR265W, strain rbl2, active compounds read low 0.0567 | S. cerevisiae deletion strains, locus YOR270C, strain vph1, active compounds read low 0.0916 | S. cerevisiae deletion strains, locus YOR290C, strain snf2, active compounds read low 0.0706 | S. cerevisiae deletion strains, locus YOR316C, strain cot1, active compounds read low 0.0552 | S. cerevisiae deletion strains, locus YPL051W, strain arl3, active compounds read low 0.0635 | S. cerevisiae deletion strains, locus YPL055C, strain LGE1, active compounds read low 0.0716 | S. cerevisiae deletion strains, locus YPL078C, strain atp4, active compounds read low 0.0627 | S. cerevisiae deletion strains, locus YPL106C, strain sse1, active compounds read low 0.1 | S. cerevisiae deletion strains, locus YPL240C, strain hsp82, active compounds read low 0.0673 | S. cerevisiae deletion strains, locus YPL241C, strain CIN2, active compounds read low 0.0518 | S. cerevisiae deletion strains, locus YPL256C, strain CLN2, active compounds read low 0.125 | S. cerevisiae deletion strains, locus YPR119W, strain clb2, active compounds read low 0.0622 | S. cerevisiae deletion strains, locus YPR141C, strain kar3, active compounds read low 0.0653 | S. cerevisiae deletion strains, locus YPR163C, strain tif3, active compounds read low 0.0696 | S. cerevisiae deletion strains, locus YPR167C, strain met16, active compounds read low 0.0614 | S. cerevisiae deletion strains, strain wtn01, active compounds read low 0.0602 | S. cerevisiae strains, strain wild type, active compounds read low 0.0482
